Inhibition data for 101 compounds are collected here from PubChem BioAssay AID372 (MTDP, 2006).

Molecules are shown by their SMILES. Out of some 100,000 compounds screened, about 770 (0.77%) were called active. Cut-off read from the data, not from the text of the source: active = inhibition above about 50%; inactive = the rest. The full list was thinned out, with actives kept by preference.

This assay has as its target Gag-Pol polyprotein (Human immunodeficiency virus type 1 group M subtype B (isolate HXB2)) (UniProt P04585). As to the kind of experiment: RNase H inhibition, HIV 1 Gag Pol polyprotein, FRET biochemical assay, screening (AID 372). The settings on record: HIV-1 RT RNase H, FRET RNA/DNA substrate fluorescence; at 10 µM; active compounds read high.
With `CC(=O)Oc1ccc(-c2cccc(C(=O)Nc3ccccc3Cl)c2)cc1`, the inhibition – broadly, how much of the control response was suppressed – was 16% (inactive).
The value for `COc1cccc(OCCCOc2ccccc2[N+](=O)[O-])c1` was 14% (inactive); that for `O=C1/C(=C/c2ccc(F)cc2)SC(=S)N1c1ccc(F)cc1` was 17% (inactive); that for `CC(c1ccccc1)N1C(=O)/C(=C/c2cccc([N+](=O)[O-])c2)SC1=S` (stereo unspecified) was 11% (inactive).
The value for `COc1ccc(NC(=O)C(=O)NCc2ccccn2)cc1` was 8% (inactive); that for `COc1ccc(/C=C2/C(=O)NC(=O)N(Cc3ccco3)C2=O)c2ccccc12` was 48% (inactive); that for `Clc1cccc(Cl)c1OCCN1CCCC1` was 56% (active).
As for `CCOc1cc(/C=N/NC(=O)c2ccncc2)ccc1OC(=O)c1ccco1`, the figure is 5% (inactive); as for `O=C1S/C(=C/c2ccc3c(c2)OCO3)C(=O)N1CN1CCCC1`, 10% (inactive); as for `Cc1ccc(SCCNC(=O)CN(c2ccccc2F)S(=O)(=O)c2ccccc2)cc1`, 10% (inactive).
As for `CC(=O)Nc1ccc(N=Cc2cccc(C)c2)cc1`, the inhibition is 4% (inactive).
In the case of `Cc1ccc([N+](=O)[O-])cc1NC(=O)COc1ccc(Cl)cc1C`, the inhibition was 13% (inactive).
As for `COc1ccc(-c2ccc(/C=C3/C(=O)NN(c4ccc(C)c(Cl)c4)C3=O)o2)c([N+](=O)[O-])c1`, the figure is 24% (inactive); as for `Cc1cccc(C(=O)NN=C2CCCCC2)c1`, 7% (inactive).
As for `CCOC(=O)c1cnn2c1NC1=C(CCc3ccccc31)C2C(F)(F)F` (stereo unspecified), the figure is 58% (active); as for `O=C1c2cccc3ccc(Cl)c(c23)C(=O)N1Oc1ccc([N+](=O)[O-])cc1[N+](=O)[O-]`, 3% (inactive); as for `CCOc1ccccc1NC(=O)CCCN1C(=O)/C(=C/c2ccc(C)cc2)SC1=S`, 27% (inactive).
As for `COc1cccc(N2C(=O)/C(=C/c3ccc([N+](=O)[O-])cc3)SC2=S)c1`, the figure is 7% (inactive); as for `CCc1ccc(OCCCCCCN2CCOCC2)cc1`, 8% (inactive).
Consider `COc1ccc(C(=O)OCC(=O)c2ccc(Br)cc2)cc1OC`, for which the inhibition is 16% (inactive).
The value for `O=C(Nc1ccc(Nc2ccccc2)cc1)c1cccc2ccccc12` was 50% (active).
The value for `CC(C)COc1ccc(/C=C2\SC(=S)NC2=O)c2ccccc12` was 51% (active); that for `Cc1no[n+]([O-])c1COc1ccc(/C=C2\NC(=S)NC2=O)cc1` was 4% (inactive); that for `COc1cccc(C(=O)Nc2ccc(-c3cnc(-c4ccc(NC(=O)c5cccc(OC)c5)cc4)nc3)cc2)c1` was 50% (active).
The value for `COc1ccc2c(c1)c(=O)oc1cc(OCC(=O)c3ccc(F)cc3)ccc12` was 34% (inactive); that for `O=C1NC(=S)S/C1=C\c1ccccc1OCCOc1ccccc1Cl` was 46% (inactive); that for `O=C(NN1C(=O)c2ccc(C(=O)c3ccc4c(c3)C(=O)N(NC(=O)c3ccncc3)C4=O)cc2C1=O)c1ccncc1` was 0% (inactive).
For the compound `CN(c1ccc(C(=O)N2CCCC2)cc1)S(=O)(=O)c1ccccc1`, the inhibition was 5% (inactive).
The value for `CCCC(=O)N(c1ccc(N(C(=O)CCC)S(=O)(=O)c2ccccc2)cc1)S(=O)(=O)c1ccccc1` was 1% (inactive); that for `O=C(Nc1ccc(-c2noc(-c3ccccc3F)n2)cc1)c1cccs1` was 10% (inactive); that for `Cc1cccc2c1[nH]c1nc(N/N=C\c3cccc(O)c3)nnc12` was 14% (inactive).
As for `Cc1ccc(OCCOc2ccc(Cl)cc2/C=C2\SC(=S)NC2=O)c(C)c1`, the figure is 43% (inactive); as for `Cc1ccc(-c2n[nH]c(=S)n2N=Cc2ccccc2OCC(=O)O)cc1`, 12% (inactive).
As for `N#C/C(=C/c1ccc(OCc2ccc(C(=O)O)cc2)cc1)C(=O)Nc1ccccc1`, the figure is 0% (inactive); as for `COc1ccc(Br)cc1/C=C1\SC(N2CCCC2)=NC1=O`, 19% (inactive).
Regarding `COc1cc(/C=C2/C(=O)NN(c3ccc(Cl)cc3)C2=O)ccc1O`, the inhibition was 23% (inactive).
As for `COc1cccc(N2C(=O)/C(=C/c3c(OC)cc(OC)cc3OC)C(=O)NC2=S)c1`, the figure is 1% (inactive); as for `N=C1S/C(=C\c2ccc(N3CCOCC3)cc2)C(=O)N1c1ccc(Br)cc1`, 53% (active); as for `N#C/C(=C\c1ccc(-c2ccccc2)o1)C(=O)NCc1ccccc1`, 16% (inactive).
The value for `Cc1ccc(-c2ccc(C=C3C(=O)NC(=O)NC3=O)o2)c([N+](=O)[O-])c1` was 14% (inactive).
For `O=C1NN(c2ccccc2)C(=O)/C1=C/c1ccc(-c2cccc([N+](=O)[O-])c2)o1`, the inhibition is 31% (inactive).
As for `O=C1NC(=S)N(c2cccc(Cl)c2Cl)C(=O)/C1=C/c1ccc(Cl)cc1`, the figure is 10% (inactive); as for `COc1cccc(C(=O)N2c3cc(OC)ccc3-c3c(ssc3=S)C2(C)C)c1`, 54% (active); as for `COc1cc(/C=N/Nc2nc(N3CCOCC3)nc(N3CCOCC3)n2)cc(OC)c1`, 5% (inactive).
As for `CC(c1ccccc1)C1CC(=O)N(c2ccccc2)C1=O` (stereo unspecified), the inhibition is 0% (inactive).
In the case of `O=C1NC(=S)S/C1=C\c1ccc(N2CCCC2)cc1`, the inhibition is 54% (active).
On to `Cc1cc(OCC(N)=O)ccc1Cl`, for which the inhibition is 0% (inactive).
The value for `COc1cc([N+](=O)[O-])ccc1-c1ccc(/C=C2\C(=O)N(c3ccc(C(=O)O)cc3)N=C2C)o1` was 26% (inactive); that for `Cc1oc(C(C)(C)C)cc1C(=O)Nc1cccc(O)c1` was 1% (inactive).
As for `O=C(/C=C\c1ccc(-c2cc(Cl)ccc2Cl)o1)c1ccccc1`, the figure is 40% (inactive); as for `Cc1ccccc1N1C(=O)/C(=C/c2cccn2-c2ccc(Br)cc2)C(=O)NC1=S`, 20% (inactive); as for `O=C(Nc1nc2ccccc2n1Cc1ccc(Cl)cc1)c1ccc(Cl)cc1`, 11% (inactive).
As for `CCOc1ccccc1OCCOc1cccc(Br)c1`, the figure is 3% (inactive).
As for `Cc1ccc(C(=O)/C=C/c2ccc(OCc3ccccc3)cc2)cc1`, the inhibition was 4% (inactive).
As for `CCC(=O)Nc1ccc(NC(=S)NC(=O)c2ccco2)cc1`, the figure is 0% (inactive); as for `Cc1cccc(NC(=O)Nc2ccc(-c3nc4ccccc4s3)cc2)c1`, 50% (active); as for `CCCC(C)C(=O)Nc1cccc([N+](=O)[O-])c1C` (stereo unspecified), 11% (inactive).
Turning to `Cc1cc(C)c(S(=O)(=O)NC(=O)C23CC4CC(CC(C4)C2)C3)c(C)c1`, the inhibition was 2% (inactive).
The value for `CN1C[N+]([O-])=C(c2ccccc2)C1(C)C` was 3% (inactive); that for `Nc1nnc(SCC(=O)Nc2ccccc2Oc2ccccc2)s1` was 4% (inactive).
As for `COc1ccc(-n2nc3ccc(NC(=O)COc4ccccc4Cl)cc3n2)cc1`, the figure is 32% (inactive); as for `O=C(c1cccc(F)c1)N1CCN(C(=O)c2cccs2)CC1`, 7% (inactive).
As to `O=c1[nH]n(-c2ccccc2)c(O)c1/C=C1\C=Nc2ccccc21`, the inhibition was 10% (inactive).
As for `Cc1cc(C)c(C=Nc2cc([N+](=O)[O-])ccc2C)c(C)c1`, the figure is 11% (inactive); as for `CCCCOc1ccc2c(C(F)(F)F)cc(=O)oc2c1`, 9% (inactive); as for `O=C1C(=O)N(c2nccs2)C(c2ccccc2F)/C1=C(/O)c1ccc(Cl)cc1` (stereo unspecified), 21% (inactive).
As to `O=C(Nc1ccc2oc(-c3cc(Br)ccc3Cl)nc2c1)c1ccc([N+](=O)[O-])o1`, the inhibition was 20% (inactive).
The value for `COc1ccc(C2CC(=O)C3=C(C2)Nc2ccccc2NC3c2cccc(Cl)c2Cl)cc1OC` (stereo unspecified) was 16% (inactive).
The value for `O=C(CC1OC(=O)c2ccccc21)c1ccccc1` (stereo unspecified) was 1% (inactive).
The value for `CC1(C)OC(=O)C(=Cc2ccc(I)o2)C(=O)O1` was 53% (active); that for `O=C(Nc1nc2ccc3ccccc3c2s1)c1cccc(Cl)c1` was 5% (inactive); that for `CCSc1nc2c(C)c(O)c(C)cc2[nH]1` was 0% (inactive).
On to `CCOc1cc(/C=C(/C#N)C(=O)Nc2ccc(O)cc2)ccc1OC`, for which the inhibition was 8% (inactive).
The value for `O=C(/C=C/c1ccc(-c2ccccc2Br)o1)c1ccc(Cl)cc1` was 13% (inactive).
The value for `CC(C)(C)NCCOc1ccc(Cl)cc1Cl` was 0% (inactive); that for `COc1ccc2ccccc2c1/C=C1\SC(=Nc2cccc(Cl)c2C)NC1=O` was 35% (inactive).
As for `O=C(N/N=C/c1cc([N+](=O)[O-])ccc1O)c1ccc(O)c(O)c1`, the figure is 35% (inactive); as for `COC(=O)C1=C(C(=O)OC)SC(=C2C(=S)C(C)(C)N(C(=O)/C=C/c3ccc(OC)c(OC)c3)c3ccc(OC)cc32)S1`, 53% (active); as for `Cc1ccc(-c2nc3cc(Cl)ccc3o2)cc1NC(=O)c1cccc(Cl)c1Cl`, 16% (inactive).
For the compound `Clc1ccc(Nc2nc(Nc3ccc(Cl)cc3)nc(N3CCOCC3)n2)cc1`, the inhibition is 11% (inactive).
In the case of `CCOc1ccc(NC(=O)c2c(NC(=O)c3ccco3)sc3c2CCCC3)cc1`, the inhibition was 4% (inactive).
The value for `O=C(O)c1ccc(N/N=C/c2ccccc2C(F)(F)F)cc1` was 6% (inactive); that for `CC1=NN(c2ccc(S(N)(=O)=O)cc2)C(=O)/C1=C\c1ccc(-c2ccc(C)c(Cl)c2)o1` was 53% (active).
As to `O=C(Cc1ccc(Cl)cc1)Nc1ccc2oc(-c3ccc(Cl)cc3)nc2c1`, the inhibition was 29% (inactive).
Turning to `CC(C)(C)c1cc(CCC(=O)NCCN2C(=O)c3ccccc3C2=O)cc(C(C)(C)C)c1O`, the inhibition is 2% (inactive).
In the case of `CCOC(=O)c1cc(Br)c(Cl)cc1[N+](=O)[O-]`, the inhibition is 10% (inactive).
On to `Cc1c(NC(=S)NC(=O)/C=C/c2ccccc2)cccc1-c1nc2ccccc2o1`, for which the inhibition was 36% (inactive).
As for `COc1ccc(C(=O)NC(=S)Nc2ccc3ccccc3c2)cc1OC`, the inhibition is 17% (inactive).
In the case of `COc1ccc(/C=C(\C#N)c2ccc(Cl)cc2)cc1OC`, the inhibition was 20% (inactive).
As for `O=C(Nc1nnc(-c2cccc([N+](=O)[O-])c2)s1)Nc1ccc(Cl)cc1Cl`, the figure is 43% (inactive); as for `C=CCc1cccc2cc(C(=O)NNC(=O)CC#N)c(=O)oc12`, 54% (active); as for `Cc1oc2ccc(OCc3ccc([N+](=O)[O-])cc3)cc2c1C(=O)OC(C)C`, 13% (inactive).
As for `Cc1cc(C)n(S(=O)(=O)c2ccc(Cl)c(Cl)c2Cl)n1`, the figure is 23% (inactive).
The value for `C=CCn1cc(/C=c2\sc3n(c2=O)C(c2ccc(SC)cc2)C(C(=O)OCC)=C(C)N=3)c2ccccc21` (stereo unspecified) was 24% (inactive).
Turning to `Cc1ccc2c(c1)c(N=NC(=O)COc1ccccc1C)c(O)n2C`, the inhibition is 20% (inactive).
With `Cc1cc(-c2ccc(/C=C3/C(=O)NC(=O)N(Cc4ccco4)C3=O)o2)ccc1Br`, the inhibition was 58% (active).
With `CC(=O)CSc1nc(-c2ccccc2)c(-c2ccccc2)o1`, the inhibition was 50% (active).
As for `COc1ccc(C(=O)NC(=S)Nc2ccc3nn(-c4ccccc4)nc3c2)cc1[N+](=O)[O-]`, the figure is 56% (active); as for `Cc1cccc(NC(=O)C(=O)NNC(=O)c2ccccc2C)c1`, 4% (inactive); as for `COc1ccc(S(=O)(=O)N(CC(=O)NCc2ccc(Cl)cc2)Cc2ccccc2)cc1`, 60% (active).
The value for `CCOc1c(Br)cc(/C=C2/C(=O)NN(c3ccc(C)c(C)c3)C2=O)cc1OC` was 22% (inactive).
